Bioassay records (PubChem BioAssay)
Only some compounds are listed: those with a hit (about 7.9% of all), similar ones and a draw of the others.
MARV entry inh: qHTS for inhibitors of binding or entry into cells for Marburg Virus; 300,000 compounds, 1.8% hits; AID 540276, 2011; Potency, µM (doses to about 37.8 µM), inactives show at the top dose activity change, negative = inhibition, usual class: inhibitors; Marburg virus pseudotyped entry inhibition, cell reporter; calls by dose curve; tested in HEK293 cells; note: potency is the fitted concentration of half-maximal effect
HCV inhibitor: qHTS Assay for Inhibitors of Hepatitis C Virus (HCV). AID 651820, 2012. 340,000 compounds, 3.4% hits. Potency, µM (highest dose often 41.8 µM), without a hit: at the highest dose activity change, negative = inhibition, usual class: inhibitors. Huh7.5.1 HCVcc-Cre infection, luciferase reporter, 44 h; active = well fitted inhibition curve with a large enough effect; inconclusive = small, poorly fitted or top-dose-only effect, or another doubt; inactive = no such curve, though single readings can be large or run the other way; note: potency is the fitted concentration of half-maximal effect
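Cells seeded at 1,000/well and cultured 4 h, then compounds added followed by HCVcc-Cre virus (~0.5 moi). After 44 h further culture, luciferase substrate was added, plates held 15 min at room temperature, and luminescence read for 15 sec.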
HCMV antiviral: qHTS Assay for inhibitors of the human cytomegalovirus (HCMV); HFF cells, HCMV-luciferase reporter, 72 h; stronger effect = lower value; activity change, negative = inhibition, % at 57.5 µM; 410,000 compounds, 4.5% hits; in the data active = activity change below about -60%; inconclusive = no clear call, values can overlap the other calls; inactive = above about -39%
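Steps: HFFs plated, 16 h 37C; compounds added; HCMV-luciferase added to MOI 1 PFU/cell; 72 h 37C; OneGlo reagent, 5 min room temperature; luminescence read, normalized to controls.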
FMDV antiviral: High Throughput Screening for Foot and Mouth Disease Virus Antivirals; FMDV antiviral cell-based qHTS; Potency, µM (titrated, usually from 57.9 µM), inactives show at the highest dose activity change, negative = inhibition, actives largely listed as inhibitors; 410,000 compounds, 1.2% hits; AID 1159524, 2015; calls by dose curve; tested in HEK293T cells; note: read-out not given here; potency is the fitted concentration of half-maximal effect; nearly all actives have a fitted effect of over 45% in size
LASV entry inh: qHTS for Inhibitors of binding or entry into cells for Lassa Virus; Lassa virus pseudotype entry inhibition, cell reporter; Potency, µM (top dose mostly 37.9 µM), for the others: at the top dose activity change, negative = inhibition, hits mostly inhibitors; 300,000 compounds, 1.2% hits; AID 540256, 2011; calls by dose curve; tested in HEK293 cells; note: potency is the fitted concentration of half-maximal effect; nearly all actives have a fitted effect of over 50% in size
Active calls of the source: *; ? = inconclusive; / = no result given; [ ] = remark or other dose. % is set by controls: 0 for no effect and ±100 for the full control effect.

SMILES | MARV entry inh | HCV inhibitor | HCMV antiviral | FMDV antiviral | LASV entry inh
O=C(NCCO)C(=O)NCC(c1ccc2c(c1)OCO2)N1CCOCC1 (stereo not drawn) | / | / | 24.1 | -12.9% | 4.7%[46.1 µM]
CCCN(CC(=O)Nc1cc(C)on1)CC(=O)Nc1ccc(F)c(F)c1F | -2.1% | ? | 0.0 | -21.0% | ?
Cc1cc(NC(=O)CCC(=O)N(Cc2ccco2)C(C(=O)NC2CCCC2)c2ccc(F)cc2)no1 (stereo not drawn) | ? | -21.7% | -63.2* | -10.8% | 3.0%
COc1ccc(C2=NOC(C(=O)N(C)Cc3ccccc3)C2)cc1 (stereo not drawn) | 10.4%[46.1 µM] | 11.0% | -33.6 | 5.9% | -8.0%[46.1 µM]
Cc1c(C(=O)N/N=C/c2cccnc2)nnn1-c1nonc1N | 3.5%[46.1 µM] | -7.3% | -8.2 | -17.2% | 15.7%
Cc1ccc(C)c(Nc2nc3c(S(=O)(=O)c4ccc(Br)cc4)nnn3c3ccsc23)c1 | / | / | -95.1* | -16.0% | ?
CC(=C/c1ccco1)/C=N/NC(=O)c1nnn(-c2nonc2N)c1CN(C)C | -0.6%[46.1 µM] | -8.6% | -60.1* | 4.5% | -18.5%[46.1 µM]
CSc1ccccc1NC(=O)CN(C)CC(=O)c1[nH]c(C)c(C(C)=O)c1C | -1.1% | ? | 28.6 | 35.5µM* | -25.8%
CCOC(=O)c1cnn(-c2cc(C)cc(C)c2)c1N | 3.1%[46.1 µM] | 19.1% | 17.2 | 1.1% | 1.1%[46.1 µM]
CCOC(=O)NN=C1C[C@@H](O)[C@@H](O)[C@@H]2[C@H]3C(=O)N([C@@H](C)c4ccccc4)C(=O)[C@@H]3CC[C@H]12 | 9.5%[14.2 µM] | / | / | / | /
CC(=O)Nc1ccc(N2C(C(C)=O)=NN(c3ccccc3)C2c2cccs2)cc1 (stereo not drawn) | ? | 2.2% | 4.6 | -10.1% | ?
COc1cc(C(=O)NCCOc2cc(C)ccc2C(C)C)cc(OC)c1OC | 3.16µM* | 2.82µM* | -67.0* | ? | 2.82µM*
Cc1cc(C)cc(NS(=O)(=O)c2ccc(-c3cc(C)no3)cc2)c1 | / | / | -80.3* | 21.0% | ?
Cc1cccc(Cn2c(CN3CCN(Cc4ccccc4)CC3)nc3c2c(=O)[nH]c(=O)n3C)c1 | / | 10µM* | -27.0 | -19.4% | /
O=C(NC1CCCCC1)C(CCc1ccccc1)N1CCc2ccccc2C1 (stereo not drawn) | / | / | -14.2 | 4.7% | /
O=C(CCc1cccnc1)NCC1Cc2cccc(-c3ncccn3)c2O1 (stereo not drawn) | / | / | / | -10.2% | /
C#CC1(N2CCCCC2)CCCCC1 | / | / | -62.2* | -29.9% | /
Cc1csc(=O)n1CCC(=O)OCC(=O)NNC(=O)c1ccccc1 | -10.2% | 17.5% | -23.0 | 9.1% | ?
Cc1ccc(C(=O)NCC(c2ccc3c(c2)OCO3)N2CCOCC2)cc1 (stereo not drawn) | / | / | 14.7 | 8.4% | -3.7%[46.1 µM]
CCC(Oc1ccccc1)C(=O)Nc1ccc(C)c(S(=O)(=O)N2CCOCC2)c1 (stereo not drawn) | ? | ? | -25.2 | 10.6% | ?
Cc1ccc(-c2csc(NC(=O)c3ccc([N+](=O)[O-])o3)n2)cc1 | ? | 14.1µM* | -26.1 | 1.1% | ?
COc1ccc(C(=O)N2CCN(c3ccccc3Cl)CC2)cc1S(=O)(=O)NC1CC1 | / | 4.6% | 44.0 | 37.3% | /
CCS(=O)(=O)NCCc1sc2nc(-c3ccc(OC)cc3)nn2c1C | / | / | ? | -25.4% | -15.2%[46.1 µM]
O=C(NC1CCCc2c1cnn2-c1ccccc1F)c1ccncc1 (stereo not drawn) | / | / | -84.0* | ? | /
COc1cc(=O)n2c(c1C(=O)NCc1ccco1)CCN(C(=O)c1ccccc1-c1ncc[nH]1)CC2 | / | / | / | 0.2% | /
SMILES | MARV entry inh | HCV inhibitor | HCMV antiviral | FMDV antiviral | LASV entry inh
O=C(NC1CCCCC1)C(c1ccccn1)N(C(=O)Cc1cccs1)c1ccc(Cl)cc1 (stereo not drawn) | 10.3µM* | -7.5% | -21.5 | 18.3% | -26.9%
O=C(c1ccc2ncsc2c1)N1CCN(c2nc3ccccc3s2)CC1 | -3.8% | 5.62µM* | -73.8* | ? | ?
C/C(=C\c1ccc(N(C)C)cc1)[N+](=O)[O-] | 5.17µM* | ? | -101.6* | 14.1µM* | ?
COc1ccccc1C(=O)NCCC(=O)N1CCN(c2ccc(C(F)(F)F)cn2)CC1 | -26.0%[46.1 µM] | ? | -84.7* | ? | 10.5%
Cc1nnsc1C(=O)NC1CCCc2c1cnn2-c1ccccc1F (stereo not drawn) | ? | ? | -87.4* | ? | 0.501µM*
CN(C)S(=O)(=O)c1cccc(COc2ccccc2C(=O)Nc2ccccc2)c1 | ? | ? | -27.2 | 0.0% | ?
COc1ccc(OC)c(NC(=O)c2c(N3CCCC3=O)c3cc(OC)ccc3n2C)c1 | / | / | 10.4 | -12.6% | 26.2%[46.1 µM]
COCc1c(C(=O)N2CCCC(C)C2)cnn1-c1nccc(-c2cc(C)sc2C)n1 (stereo not drawn) | / | / | / | 25.9% | /
COC(=O)CCCn1c(-c2ccc(C)cc2)c(C)n2c3c(=O)n(C)c(=O)n(C)c3nc12 | 1.0%[46.1 µM] | / | -13.6 | ? | ?
Cc1ccc(CNC(=O)N2CCN(S(=O)(=O)c3ccccc3)CC2)cc1 | ? | -4.6% | -19.4 | -5.7% | ?
COc1ccc(OC)c(NC(=O)c2ccc3c(c2)C(=O)N(CC2CCCO2)C3=O)c1 (stereo not drawn) | 1.9%[46.1 µM] | -2.1% | -66.5* | -9.3% | -26.8%[46.1 µM]
C=CCn1c2ccccc2c2nnc(SCCN3CCCCC3)nc21 | / | -26.4% | -8.4 | -13.0% | /
N#Cc1c(F)cccc1NCc1cccnc1 | 10.0% | ? | 7.0 | -17.4% | ?
O=S(=O)(Nc1ccc(-c2csc(-c3ccccc3)n2)cc1)c1ccc(F)cc1 | -24.7% | ? | -35.7 | 13.0% | -12.5%
Cc1ccc(S(=O)(=O)N/N=C\c2ccc([N+](=O)[O-])o2)cc1 | -5.0% | 12.6µM* | ? | 2.4% | -16.6%
CCN(Cc1nc(-c2ccc(OC)c(OC)c2)no1)C(=O)c1ccc2c(c1)OCO2 | ? | -18.8% | 3.4 | -17.5% | ?
COc1ccc(C)cc1Nc1n[n+](-c2ccccc2)c(-c2c(Cl)cccc2Cl)s1 | / | -24.3%[8.37 µM] | -99.6* | 0.0% | /
CCOC(=O)N1CCN(C(=O)CSCC(=O)Nc2nc(-c3ccc(-c4ccccc4)cc3)cs2)CC1 | / | 5.62µM* | -76.6* | ? | /
Cc1cc(C)c2cc(CN(Cc3ccco3)C(=S)NCC3CCCO3)c(=O)[nH]c2c1 (stereo not drawn) | / | ? | -3.5 | -8.3% | /
COc1ccc(COCC(O)CN2CCC(CN3C(=O)c4cccc5cccc(c45)C3=O)CC2)cc1OC (stereo not drawn) | 9.2µM* | ? | 0.2 | ? | ?
O=C(CN1CCN(Cc2ccccc2)CC1)N/N=C/c1ccco1 | / | -8.8% | 68.4 | -19.1% | /
COCC(=O)N1CCC2(CC1)CN(c1ccccn1)C2 | / | / | / | -2.7% | /
O=C(Nc1ccccc1C(F)(F)F)N[C@H]1CC[C@@]23CCCN2C(=O)CCC[C@H]3C1Cc1ccccc1 (stereo partly drawn) | / | / | 5.1 | / | /
Cc1ccc(S(=O)(=O)Nc2ccc(Br)cc2C(NCC(=O)O)c2ccccc2)cc1 (stereo not drawn) | -10.4% | -24.3% | -0.9 | -19.4% | 14.0%
CC1(C)CC(=O)c2c(O)cc(OCc3ccc(Br)cc3)cc2O1 | ? | -13.2% | -108.6* | 13.7% | 9.9%
